# Results reported in PubChem BioAssay (Tox21).
# Values without a mark were called inactive. Entries that show only a call come without a potency. Calls of active or inactive are those of the source. The call rests on the fitted dose curve; in most records, active means well fitted curve in the direction sought with a large enough effect in the repeat runs; inconclusive means weak or mixed curves; inactive means flat fitted curve, though single readings scatter.
# Assay: qHTS assay to test for compound auto fluorescence at 460 nm (blue) in HEK293 cells (AID 720678)
# Settings: blue autofluorescence 405/460 nm; series mostly up to 91.3 µM
# Text: National Center for Advancing Translational Sciences [NCATS]
# NIH Chemical Genomics Center [NCGC]
# U.S. Environmental Protection Agency [EPA]
# National Institutes of Environmental Health Sciences [NIEHS]
# National Toxicology Program [NTP]
# U.S. Food and Drug Administration [FDA]
# Compound auto fluorescence often interferes with screening of the compound library against various biological targets and signaling pathways. Some of these compounds may have fluorophoric properties. Such properties may interfere with the assay outputs resulting in false positives and/or negatives. To decrease such complications and ensure the compound activities are relevant in terms of biological response, the Tox21 10K compound library was screened for auto fluorescence.
# From the fluorophores used as reporter signals in our screening assays, the auto fluorescence equivalencies of compounds against three fluorophores have been evaluated: Triamterene, Fluorescein and Rose Bengal sodium for blue, green and red fluorescence, respectively. The fluorescence intensities were measured using Excitation/Emission wavelengths at 405/460nm, 485/535nm and 540/590nm for blue, green and red labels, respectively. This assay includes the blue fluorescence data.
# Tox21 Assay Protocol Summary:
# 2,000 HEK293 cells in 5 uL of culture medium containing 10% dialyzed FBS per well were dispensed into black wall/clear bottom 1536-well plates using a Multidrop Combi Dispenser (Thermo Scientific). The assay plates were incubated for 4-5 hr at 37C to allow cell attachment to the well bottom, followed by the transfer of 23 nL compound or DMSO vehicle by a pintool work station (Kalypsys, San Diego, CA). After the assay plates were incubated overnight at 37C and 5% CO2, fluorescence intensities in the assay plates were measured by an Envision (PerkinElmer, Shelton, CT) plate reader using three labels for measuring blue, green and red fluorescence at […] 460, 535 and 590nm respectively.
SMILES,Potency,"fluorescence, % of triamterene"
OC1CCC(C2CCCCC2)CC1 (stereo not given),inactive,
CCCCCC/C=C\CCCCCCCC(=O)O,inactive,
Cc1c(F)c(N2CCNC(C)C2)cc2c1c(=O)c(C(=O)O)cn2C1CC1 (stereo not given),inactive,
CCCCOC(=O)CO,inactive,
CCCCCCCCCCCCCC[N+](C)(C)C,inactive,
Cc1c(C)c2c(c(C)c1OC(=O)c1cccnc1)CC[C@@](C)(CCC[C@H](C)CCC[C@H](C)CCCC(C)C)O2,inactive,
CC1(C)CCC[C@]2(C)[C@H]3CCO[C@]3(C)CC[C@@H]12,inactive,
CCCCC(CC)CN1CN(CC(CC)CCCC)CC(C)(N)C1 (stereo not given),,-0.206% [at 18.6 µM]
COc1cc2nc(N3CCN(C(=O)c4ccco4)CC3)nc(N)c2cc1OC,inactive,
O=C(Oc1ccccc1)Oc1ccccc1,inactive,
CCCCCc1ccc(Cl)cc1,inactive,
COC(=O)Nc1nc2ccc(C(=O)c3ccccc3)cc2[nH]1,,0.0612% [at 18.6 µM]
Sc1nc2ccccc2s1,inactive,
NC(=O)c1cccc([N+](=O)[O-])c1,inactive,
Nc1nc2c(ncn2COCCO)c(=O)[nH]1,,-0.0369% [at 18.6 µM]
Cc1nc2n(c(=O)c1CCN1CCC(c3noc4cc(F)ccc34)CC1)CCCC2,inactive,
CC1(C)CC(O)CC(C)(C)N1,inactive,
CC/C=C\CCCCCO,inactive,
O=C1NC(=O)[C@@H]2CC=CC[C@H]12,inactive,
S=c1nccc[nH]1,inactive,

SMILES,Potency,"fluorescence, % of triamterene"
OC[C@H]1O[C@H](O[C@H]2O[C@H](CO)[C@@H](O)[C@H](O)[C@H]2O)[C@H](O)[C@@H](O)[C@@H]1O,inactive,
CCCCOC(=O)CC,inactive,
C=CC(=O)Nc1cc2c(Nc3ccc(F)c(Cl)c3)ncnc2cc1OCCCN1CCOCC1,inactive,
CCOC(=O)NNc1ccc(N(CC)CC(C)O)nn1 (stereo not given),inactive,
S=C([S-])NCCNC(=S)[S-].S=C([S-])NCCNC(=S)[S-].[Mn+2].[Zn+2],inactive,
CC(C)CCOC(=O)/C=C/c1ccccc1,inactive,
c1ccc(C(O[C@@H]2CCCN(CCc3ccc4c(c3)OCO4)C2)c2ccccc2)cc1,inactive,
C#CC1(O)CC[C@H]2[C@@H]3CCC4=CCCC[C@@H]4[C@H]3CC[C@@]21C (stereo not given in full),inactive,
O=C(/C=C/c1ccccc1)OC/C=C/c1ccccc1,inactive,
O=C(/C=C/c1ccc(O)c(O)c1)O[C@@H](C(=O)O)[C@@H](OC(=O)/C=C/c1ccc(O)c(O)c1)C(=O)O,inactive,
CCN(CC)C(=O)c1cc(S(=O)(=O)Cc2ccccc2)c(N2CCC(c3ccccc3)CC2)cc1N(CC)CCN(C)C,inactive,
CC(=O)[C@H]1CC[C@H]2[C@@H]3CCC4=CC(=O)CC[C@]4(C)[C@H]3CC[C@]12C,inactive,
O=[N+]([O-])c1cccc(C(F)(F)F)c1,inactive,
CCCCNS(=O)(=O)c1ccc(C)cc1,inactive,
CC(C)(c1cc(Br)c(OCC(Br)CBr)c(Br)c1)c1cc(Br)c(OCC(Br)CBr)c(Br)c1 (stereo not given),inactive,
COc1ccc(-c2coc3cc(O)ccc3c2=O)cc1,inactive,
COc1cccc(OC)c1C(=O)O,inactive,
CCCCCCCC/C=C\CCCCCCCCN,inactive,
CCC(CC)(CC(=O)Nc1cccc(/C=C/c2nc(C3CCC3)cs2)c1)C(=O)O,inactive,
CC(CCc1ccccc1)NCC(O)c1ccc(O)c(C(N)=O)c1 (stereo not given),inactive,
